# Measurements taken from PubChem BioAssay AID504800 (The Scripps Research Institute Molecular Screening Center, 2011).
# This is one part of the list. The source made the active and inactive calls.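 Rule for the calls: active = mean activation over replicate wells exceeds the adjusted hit threshold taken from the earlier primary screen (cut at about 20% in these data); inactive = the rest.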
# Target: cAMP-dependent protein kinase type I-alpha regulatory subunit (Bos taurus) (UniProt P00514)
# Experiment: activators of PKA-R1A holoenzyme, confirmation, biochemical, fluorescence polarization, Cy5-IP20, triplicate (AID 504800);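 note: 0% = holoenzyme mix with DMSO only and 100% = cGMP-activated control wells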
# Details: PKA-R1A holoenzyme dissociation, at 11.4 µM, hits give high values
# Sequence of cAMP-dependent protein kinase type I-alpha regulatory subunit (Bos taurus) (P00514 whole entry, looked up): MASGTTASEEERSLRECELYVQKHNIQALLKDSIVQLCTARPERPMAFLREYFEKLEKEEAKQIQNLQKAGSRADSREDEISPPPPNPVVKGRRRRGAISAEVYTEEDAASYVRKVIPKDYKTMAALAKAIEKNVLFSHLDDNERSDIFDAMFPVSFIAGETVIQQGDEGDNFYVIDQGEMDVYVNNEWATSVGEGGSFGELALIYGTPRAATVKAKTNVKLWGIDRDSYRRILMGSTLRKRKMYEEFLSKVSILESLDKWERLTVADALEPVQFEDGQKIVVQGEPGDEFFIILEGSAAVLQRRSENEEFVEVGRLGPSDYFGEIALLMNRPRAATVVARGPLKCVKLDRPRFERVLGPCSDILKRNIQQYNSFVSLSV
row,SMILES,activation
1,CCC(Oc1ccccc1C)C(=O)Nc1ccc(S(=O)(=O)Nc2cc(C)on2)cc1 (stereo not given),2.1% (inactive)
2,CCOc1cc(C(=O)Nc2c(C)ccc3nsnc23)cc(OCC)c1OCC,-1.31% (inactive)
3,O=C(Nc1ccc2c(c1)[C@@H]1C[C@@H](CC(=O)N3CCCCC3)O[C@@H](CO)[C@@H]1O2)NC1CCCCC1,4.17% (inactive)
4,N#Cc1ccccc1CN1C(=O)S/C(=C/c2cccn2-c2cccc(C(=O)O)c2)C1=O,26.8% (active)
5,CCCC(=O)Nc1ncnc2c1ncn2[C@@H]1O[C@@H]2OP(=O)(O)OC[C@H]2[C@H]1OC(=O)CCC,43.8% (active)
6,COc1ccc(NC(=O)c2ccc(C#CC(C)(C)O)cc2)cc1,-0.53% (inactive)
7,Cc1ccc2nc3c(cc(C(=O)NCCc4ccccc4)c(=N)n3CC3CCCO3)c(=O)n2c1 (stereo not given),4.46% (inactive)
8,COc1ccccc1N1CC(C(=O)Nc2nnc(SCC(=O)NC(C)C)s2)CC1=O (stereo not given),-1.21% (inactive)
9,COc1ccc(CNc2nnnn2C)cc1,6.31% (inactive)
10,CN(C(=O)CSc1nnc(Nc2ccccc2)s1)C1CCS(=O)(=O)C1 (stereo not given),1.24% (inactive)
